Screening data: PubChem, The Scripps Research Institute Molecular Screening Center
Hits are enriched below; roughly 2.9% of the tested compounds scored in any of these assays.
PLC-gamma1 inh: blocks human PLC-gamma1 enzyme activity; purified PLC-gamma1, fluorogenic substrate, fluorescence; P19174; inhibition, % at 12.2 µM; 370,000 tested, 0.84% active; in the data active means inhibition above about 9.5%
PLCb3 inh: blocks human PLC-beta3 enzyme activity; Q01970; inhibition, % at 12.2 µM; 370,000 tested, 0.18% active; Purified PLC-beta3, fluorogenic substrate, fluorescence; in the data active means inhibition above about 11%
ADAM17 inh: inhibits human ADAM17 | P78536 | recombinant ADAM17, EDANS/DABCYL FRET peptide cleavage | inhibition, % at 6.95 µM | 370,000 tested, 0.83% active;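 active means inhibition above the mean of compounds lying between control limits plus 3 SD, set per campaign, cut at about 8.5% in these data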
proKLK7 act: activates the human kallikrein-7 zymogen; activation, % at 7 µM; 370,000 tested, 0.9% active; AID 652039; purified proKLK7, EDANS-DABCYL substrate fluorescence; 100% is mature enzyme control, 0% vehicle; P49862;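 active means activation above the mean of all tested compounds plus 3 SD, computed per campaign excluding outliers beyond control limits, cut at about 13% in these data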
ADAM10 inh: inhibitors of human ADAM10; O14672; recombinant ADAM10, EDANS/DABCYL FRET peptide cleavage, 3 h; inhibition, % at 7 µM; 370,000 tested, 0.62% active;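 active means inhibition above a per-campaign cutoff equal to the mean of compounds falling between control-based bounds plus 3 SD, cut at about 20% in these data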
Target sequence (O14672 214-748 limits assumed): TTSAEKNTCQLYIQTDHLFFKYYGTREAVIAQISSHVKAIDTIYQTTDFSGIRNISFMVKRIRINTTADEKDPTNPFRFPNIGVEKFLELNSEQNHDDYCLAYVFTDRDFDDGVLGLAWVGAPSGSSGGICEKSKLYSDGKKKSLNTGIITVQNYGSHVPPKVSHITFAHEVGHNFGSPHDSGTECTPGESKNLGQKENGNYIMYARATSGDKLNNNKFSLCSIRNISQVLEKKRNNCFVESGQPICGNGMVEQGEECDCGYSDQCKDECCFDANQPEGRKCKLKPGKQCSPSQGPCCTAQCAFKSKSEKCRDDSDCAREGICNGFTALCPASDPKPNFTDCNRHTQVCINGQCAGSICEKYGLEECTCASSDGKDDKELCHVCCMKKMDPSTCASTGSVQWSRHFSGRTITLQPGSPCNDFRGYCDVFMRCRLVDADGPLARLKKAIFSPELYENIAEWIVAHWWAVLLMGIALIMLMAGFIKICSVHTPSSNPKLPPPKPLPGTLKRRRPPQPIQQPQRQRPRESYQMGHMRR
KLK7 act conf: proKLK7 activation, confirmation. shares compounds with proKLK7 act. purified proKLK7, EDANS-DABCYL substrate fluorescence; scaled: vehicle 0, mature enzyme 100. activation, % at 7 µM. 3,200 tested, 68% active;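 active means activation, as change over the incubation, above the mean of all tested compounds plus 3 SD, cut at about 13% in these data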
EDANS interfere: fluorescence interference counter-screen for KLK7 activators; shares compounds with proKLK7 act; EDANS-DABCYL substrate fluorescence interference, no enzyme, 4 h; solvent 0%, active enzyme control 100%; activation, % at 7 µM; 3,200 tested, 80% active; AID 686952;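 active means activation above the all-compound mean plus 3 SD, ignoring values outside control-based bounds, cut at about 4.8% in these data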;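 further: value is the 4 h activation minus the activation read at time zero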
K7 EDANS ctr: EDANS fluorescence interference in dose response, no enzyme; shares compounds with proKLK7 act; EDANS-DABCYL peptide fluorescence interference; EC50, µM; 250 tested, 20% active;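 active means compounds that raise the fluorescence signal in this interference counterscreen, with EC50 at or below 10 µM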;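 further: intact quenched peptide substrate alone read at 355 nm excitation and 520 nm emission; signal is fluorescence gain from T0 to T4 after four hours at room temperature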
Of the large screens only hits and unclear results are named; the others gave an inactive call (follow-up assays come after a bar, where shown).

COc1ccc(OC)c(-c2cc(C(=O)Nc3cc(C)n(Cc4ccc(Cl)cc4)n3)no2)c1	none
COc1cccc(CNC(=O)CNC(=O)c2cccs2)c1	none
O=C1CSC(=Nc2ccc(O)cc2)N1c1ccc(O)cc1	none
O=C(Cn1ccc(NC(=O)OCc2ccccc2)nc1=O)NCCc1c[nH]c2ccccc12	none
CCC(C)Nc1cc(C)c(C#N)c2nc3ccccc3n12 (stereo not given)	proKLK7 act 26 | KLK7 act conf inactive | EDANS interfere inactive
O=C(CCCc1ccccc1)N1CCN(C2CCCCC2)CC1	none
CC(=O)OC[C@H]1O[C@@H](Oc2cc3ccc(=O)oc3cc2OC(C)=O)[C@H](OC(C)=O)[C@@H](OC(C)=O)[C@@H]1OC(C)=O	proKLK7 act 80 | KLK7 act conf 79 | EDANS interfere 78
CCOC(=O)N1CCC(NC(=O)c2ccc3c(c2)N(CC)CCS3)CC1	proKLK7 act 27 | KLK7 act conf inactive | EDANS interfere 5.2
N=c1c(C(=O)NCC2CCCO2)cc2c(=O)n3ccccc3nc2n1C1CCCC1 (stereo not given)	proKLK7 act 105.6 | KLK7 act conf 42.5 | EDANS interfere 30.2 | K7 EDANS ctr inactive
CC(C)CNC(=O)C1(C)CCCCCN1C(=O)c1cccnc1 (stereo not given)	none
Cc1cc(C(=O)OCC(=O)Nc2ccc(S(=O)(=O)N3CCOCC3)cc2)c(C)o1	none
CCCc1cc(NCCCO)n2c(nc3ccccc32)c1C#N	proKLK7 act 17 | KLK7 act conf inactive | EDANS interfere inactive
CCN1CCN(C(=O)c2cc3c(=O)n4ccccc4nc3s2)CC1	proKLK7 act 55 | KLK7 act conf 44 | EDANS interfere 57
O=C(c1cc2c(=O)n3ccccc3nc2s1)N1CCN(Cc2ccc3c(c2)OCO3)CC1	none
COc1ccc(NC(=S)N(CCN2CCOCC2)Cc2cc3cc4c(cc3[nH]c2=O)OCCO4)cc1	none
C=C(C)C1CC=C(C)/C(=N\NC(=O)CNc2cccc3ccccc23)C1 (stereo not given)	proKLK7 act 25 | KLK7 act conf inactive | EDANS interfere 6.8
COC(=O)[C@]12C[C@H](CC(=O)NCCCCc3ccccc3)C(=O)N(Cc3cccc4ccccc34)C1=C[C@H](C1CCCC1)O[C@@H]2C	none
Cc1ccc(-n2[nH]c(C)c(C=Nc3ccc4[nH]c(=O)[nH]c4c3)c2=O)cc1	proKLK7 act 379 | KLK7 act conf 443 | EDANS interfere 407
COc1ccc2cc(CN(CCCN3CCOCC3)Cc3nnnn3C3CCCC3)c(=O)[nH]c2c1	proKLK7 act 16.5 | KLK7 act conf inactive | EDANS interfere inactive
Nc1ccc(Oc2ncccn2)cc1	none
COc1cccc(Nc2ccc(C(=O)O)cc2N)c1	proKLK7 act 30.3 | KLK7 act conf inactive | EDANS interfere inactive
COc1ccc(Cn2cc(F)c(=O)n(C)c2=O)cc1[N+](=O)[O-]	none
COc1cccc(-c2cnc(C(O)c3cccc(OC)c3)[nH]2)c1 (stereo not given)	none
CN(C)CCCn1c(N)c(S(=O)(=O)c2ccccc2)c2nc3ccccc3nc21	proKLK7 act 69 | KLK7 act conf inactive | EDANS interfere inactive
c1ccc(-c2nc(N3CCNCC3)nc3ccccc23)cc1	proKLK7 act 69 | KLK7 act conf 18 | EDANS interfere 19
COc1ccc(NC(=O)CCC(=O)Nc2nnc(C(C)C)s2)cc1Cl	none
Cc1c(-c2ccccc2)c(=O)oc2cc(O)ccc12	proKLK7 act 25.2 | KLK7 act conf 64.7 | EDANS interfere 69.0
Cn1ccc2c(-c3cccc(C=O)c3)cc3c(c21)C1CCC3O1 (stereo not given)	proKLK7 act 17 | KLK7 act conf 15 | EDANS interfere 14
Cc1c(O)cnc2nn(-c3ccccc3)c(=N)n12	proKLK7 act 40.4 | KLK7 act conf 16.8 | EDANS interfere 17.4
c1cc(-c2ccc(N3CCOCC3)cc2)n2cnnc2c1	proKLK7 act 67 | KLK7 act conf 69 | EDANS interfere 67
CCCOc1ccccc1-n1sc2c(c1=S)-c1cc(OC)cc3c1N(C(=O)C3=O)C2(C)C	none
CCOC(CCNC(=O)c1cc(-c2cccs2)nc2ccccc12)OCC	proKLK7 act 32 | KLK7 act conf inactive | EDANS interfere 9.8
Cc1ccccc1NC(C)C(=O)N/N=C/c1c[nH]c2ccccc12 (stereo not given)	none
O=C(c1ccncc1)N(Cc1cc2ccccc2[nH]c1=O)C1CCCCC1	none
Cc1ccc(Nc2nc(C)nc3c2oc2ccccc23)cc1	none
Cc1cc(C)c2c(n1)nn1c(NCCCN(C)C)cc(C)nc21	proKLK7 act 71.6 | KLK7 act conf 46.2 | EDANS interfere 48.1
CSc1ccccc1NC(=O)CN1CCN(S(=O)(=O)c2ccccc2[N+](=O)[O-])CC1	none
N#Cc1c(N)n(CCOC(=O)c2cccc([N+](=O)[O-])c2)c2nc3ccccc3nc12	proKLK7 act 83 | KLK7 act conf 91 | EDANS interfere 88
CCOc1ccc(C(=O)Nc2ccc3nc(N4CCN(CC)CC4)cc(C)c3c2)cc1	proKLK7 act 38 | KLK7 act conf 217 | EDANS interfere 192
CCNC(=S)NNC(=O)c1csc(C)c1	none
COc1ccccc1C(CNC(=O)c1cccc(S(=O)(=O)N2c3ccccc3CC2C)c1)N(C)C (stereo not given)	none
COC(=O)[C@]1(CNC(=O)C(C)(C)C)CC(=O)N(Cc2ccc(Cl)cc2)[C@@H]1c1ccc(OC)cc1	none
CCCCNC(=O)C[C@H]1C[C@@]2(C(=O)OC)C(=C[C@H](C(C)(C)C)O[C@@H]2C)N(CCc2ccc(OC)c(OC)c2)C1=O	none
COc1cccc(CNC(=O)COC(=O)c2c(NC(C)=O)sc(C)c2C)c1	none
Cc1cc(N2CCN(C)CC2)nc2ccc(NC(=O)c3ccc4c(c3)OCO4)cc12	proKLK7 act 19 | KLK7 act conf inactive | EDANS interfere 6.9
NCc1csc(Nc2cc(Oc3ccccc3)ncn2)n1	none
CSc1ccc(/C=C/C(=O)c2c(O)cc(C)oc2=O)cc1	proKLK7 act 13.6 | KLK7 act conf inactive | EDANS interfere inactive
CCN(C(=O)COC(=O)CCOc1ccc(C(C)(C)C)cc1)c1c(N)n(Cc2ccccc2)c(=O)[nH]c1=O	none
CCCCCCN1CCN(C2CN(Cc3cn(Cc4cccc(Cl)c4)nn3)S(=O)(=O)C2)CC1 (stereo not given)	none
COC1CCCN(Cc2nc(Cc3ccccc3F)no2)C1 (stereo not given)	none
